# Laboratory results: PubChem BioAssay (Tox21)
# Results filed as inconclusive are left out. A call without a number means that no potency is given here. Active and inactive are the calls of the source. Unless noted, calls follow the shape of the dose curve; as a rule, active = well fitted curve in the direction sought with a large enough effect in the repeat runs; inconclusive = weak or mixed curves; inactive = no such curve, though single readings can be large; an effect the other way counts as inactive or inconclusive.
# Key:
# [1] = qHTS assay to identify small molecule agonists of the estrogen receptor alpha (ER-alpha) signaling pathway in the presence of an antagonist - cell viability counter screen (AID 1259386);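 also: cells exposed to compounds for 22 h at 37 °C before the viability read; nearly all actives have a fitted effect of over 30% in size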; also: potency is read from the fitted curve at half-maximal effect; as to activity change, negative = cytotoxicity: series mostly up to about 92 µM
# In short: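 Viability counter screen using VM7Luc4E2 (full-length ER-alpha, four ERE-luciferase). The cells were treated with compounds alongside ICI-182,780 10.0nM for 22hr, and live-cell protease fluorescence was quantified with CellTiter-Fluor.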
# [2] = target: Progesterone receptor (Homo sapiens) (UniProt P06401); experiment: qHTS assay to identify small molecule agonists of the progesterone receptor (PR) signaling pathway (AID 1346784; calls by dose curve; also: nearly all actives have a fitted effect of over 30% in size)
# In short: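 Using charcoal-stripped serum (2%) to limit endogenous steroids, PR-UAS-bla HEK 293T cells received compounds for 16 hr at 37C after 6 hr plating; beta-lactamase FRET fluorescence was recorded following 2 hr substrate loading at room temperature.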
# [3] = target: Progesterone receptor (Homo sapiens) (UniProt P06401); experiment: qHTS assay to identify small molecule antagonists of the progesterone receptor (PR) signaling pathway (AID 1346795; active = well fitted inhibition curve with a large enough effect in the signal ratio in the repeat runs, not every such curve was filed as active; the % refers to the signal ratio; also: potency is read from the fitted curve at half-maximal effect)
# In short: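 Inhibition of R5020-induced (1 nM final) beta-lactamase reporter signal in PR-UAS-bla HEK293T cells was scored by FRET fluorescence after overnight (16 hr) compound treatment.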
# [4] = qHTS assay to identify small molecule antagonists of the progesterone receptor (PR) signaling pathway - cell viability counter screen (AID 1346798); also: nearly all actives have a fitted effect of over 50% in size; also: potency is read from the fitted curve at half-maximal effect; as to activity change, negative = cytotoxicity: series mostly up to about 92 µM
# In short: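 ATP content as viability readout: CellTiter-Glo luminescence, 30 min room temperature, in PR-UAS-bla HEK293T cells after 16 hr compound/R5020 treatment at 37C and 5% CO2.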
# [5] = qHTS assay to identify small molecule antagonists of the TGF-beta/Smad signaling pathway - cell viability counter screen (AID 1346824); also: nearly all actives have a fitted effect of over 50% in size
# In short: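 SBE-bla HEK 293T cells were plated overnight at 37 C, then given compounds in DMSO plus TGF-beta1 (added as 0.25 ng/mL solution) for 5 hr. After the bla read, CellTiter-Glo was added to the same wells and luminescence read after 30 min at room temperature.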
# [6] = qHTS assay to identify small molecule agonists of the TGF-beta/Smad signaling pathway - cell viability counter screen (AID 1346829); also: top concentration of the series differs between compounds; nearly all actives have a fitted effect of over 45% in size
# In short: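 After overnight seating at 37 C and 5% CO2, reporter cells got compounds for 5 hr and FRET substrate for 2 hr; cell viability then came from CellTiter-Glo luminescence.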
# [7] = qHTS assay to identify small molecule agonists of the TGF-beta/Smad signaling pathway (AID 1346859; active = well fitted activation curve with a large enough effect in the signal ratio in the repeat runs, not every such curve was filed as active; the % refers to the signal ratio; also: series mostly up to about 77 µM)
# In short: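 Stable Smad binding element-beta-lactamase HEK 293T cells; 5 hr compound exposure at 37 C under 5% CO2; 2 hr room-temperature substrate step; fluorescence excited at 405 nm, collected at 460 nm and 530 nm.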
# [8] = target: Thyrotropin-releasing hormone receptor (Homo sapiens) (UniProt P34981); experiment: qHTS assay to identify small molecule antagonists of the thyrotropin-releasing hormone receptor (TRHR) signaling pathway (AID 1346877; active = well fitted inhibition curve with a large enough effect in the repeat runs, not every such curve was filed as active; also: potency is read from the fitted curve at half-maximal effect; as to activity, negative = inhibition: series mostly up to about 51 µM)
# In short: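 Following an 18 h incubation at 37 °C and a 2 h calcium dye load, TRHR-HEK293 cells were exposed to compound (5 min, room temperature) and challenged with TRH, 1 nM final.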
# [9] = qHTS assay to identify small molecule agonists of the progesterone receptor (PR) signaling pathway - cell viability counter screen (AID 1346799; calls by dose curve; also: nearly all actives have a fitted effect of over 45% in size; also: potency is read from the fitted curve at half-maximal effect)
# In short: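 Cytotoxicity in PR-bla HEK293T cells: 16 h compound, 37C; CellTiter-Glo added post-FRET read; luminescence after 30 min RT.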
# [10] = target: Thyrotropin-releasing hormone receptor (Homo sapiens) (UniProt P34981); experiment: qHTS assay to identify small molecule agonists of the thyrotropin-releasing hormone receptor (TRHR) signaling pathway (AID 1346891; calls by dose curve;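 also: HEK293 cells expressing TRHR with calcium dye readout; series mostly up to about 58 µM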)
# In short: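 In 1536-format, 1500 TRHR-Hek293 cells per well grew 18 h, took up calcium dye for 2 h at 37 °C, received compound, and were read kinetically; 15-point titrations, triplicates.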
# Chain of Thyrotropin-releasing hormone receptor (Homo sapiens) (P34981 whole entry, looked up): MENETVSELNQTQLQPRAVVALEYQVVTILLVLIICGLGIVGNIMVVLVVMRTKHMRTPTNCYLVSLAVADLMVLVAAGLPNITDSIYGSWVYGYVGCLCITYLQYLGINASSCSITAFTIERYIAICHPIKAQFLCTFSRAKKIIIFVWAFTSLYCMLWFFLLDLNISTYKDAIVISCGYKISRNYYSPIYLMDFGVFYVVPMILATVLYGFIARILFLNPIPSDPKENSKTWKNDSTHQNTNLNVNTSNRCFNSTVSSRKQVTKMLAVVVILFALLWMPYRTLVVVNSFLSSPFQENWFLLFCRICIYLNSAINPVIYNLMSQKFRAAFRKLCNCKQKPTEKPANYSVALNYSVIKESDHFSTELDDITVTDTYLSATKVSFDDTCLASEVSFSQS
# Chain of Progesterone receptor (Homo sapiens) (P06401 whole entry, looked up): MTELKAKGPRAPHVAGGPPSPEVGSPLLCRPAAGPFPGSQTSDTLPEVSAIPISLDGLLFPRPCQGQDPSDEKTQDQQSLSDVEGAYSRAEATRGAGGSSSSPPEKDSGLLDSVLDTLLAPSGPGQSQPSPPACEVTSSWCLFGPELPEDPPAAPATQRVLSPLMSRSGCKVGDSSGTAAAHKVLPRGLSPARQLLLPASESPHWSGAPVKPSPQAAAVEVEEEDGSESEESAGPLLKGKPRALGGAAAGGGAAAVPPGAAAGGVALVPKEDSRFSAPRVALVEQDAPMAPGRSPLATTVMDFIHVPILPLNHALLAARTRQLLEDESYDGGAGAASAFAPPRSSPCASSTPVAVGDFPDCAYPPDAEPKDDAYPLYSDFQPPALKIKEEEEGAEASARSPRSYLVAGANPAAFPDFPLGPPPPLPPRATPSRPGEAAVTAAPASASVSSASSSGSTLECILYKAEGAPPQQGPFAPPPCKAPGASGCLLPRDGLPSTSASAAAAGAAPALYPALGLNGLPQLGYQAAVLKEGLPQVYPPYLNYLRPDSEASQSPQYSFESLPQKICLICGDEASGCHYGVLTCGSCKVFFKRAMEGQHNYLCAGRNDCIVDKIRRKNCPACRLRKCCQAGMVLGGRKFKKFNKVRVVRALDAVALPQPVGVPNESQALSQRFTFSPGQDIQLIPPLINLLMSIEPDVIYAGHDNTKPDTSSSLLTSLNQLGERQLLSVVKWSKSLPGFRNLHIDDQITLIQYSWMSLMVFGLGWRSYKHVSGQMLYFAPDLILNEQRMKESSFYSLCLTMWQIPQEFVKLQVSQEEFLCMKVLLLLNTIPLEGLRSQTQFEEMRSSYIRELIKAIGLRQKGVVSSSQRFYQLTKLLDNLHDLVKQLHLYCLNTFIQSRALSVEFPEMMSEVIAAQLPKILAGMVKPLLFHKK
SMILES,Potency [1],Potency [2],Potency [3],Potency [4],Potency [5],Potency [6],Potency [7],Potency [8],Potency [9],Potency [10],activation [2],"activity change, negative = cytotoxicity [4]","activity change, negative = cytotoxicity [9]","viability change, negative = cytotoxic [5]","activity change, negative = cytotoxicity [6]",activation [7],"activity, negative = inhibition [8]"
Cc1ccc(O)c2ncccc12,inactive,inactive,7.5 µM (active),inactive,inactive,inactive,inactive,5.23 µM (active),–,–,–,–,–,–,–,–,–
Nc1ccc2cc(S(=O)(=O)O)cc(O)c2c1N=Nc1ccccc1C(F)(F)F,48.6 µM (active),inactive,inactive,inactive,–,inactive,inactive,inactive,inactive,inactive,–,–,–,–,–,–,–
COc1cc(/C=C/C(=O)O[C@H]2CC[C@]34C[C@]35CC[C@]3(C)[C@@H]([C@H](C)CCC=C(C)C)CC[C@@]3(C)[C@@H]5CC[C@H]4C2(C)C)ccc1O,inactive,inactive,inactive,inactive,inactive,inactive,inactive,inactive,inactive,inactive,–,–,–,–,–,–,–
CC(=O)SC[C@@H](Cc1ccccc1)C(=O)NCC(=O)OCc1ccccc1,inactive,inactive,inactive,inactive,inactive,inactive,inactive,–,inactive,–,–,–,–,–,–,–,–
CCCC(C)c1ccccc1O (centres undefined),inactive,inactive,inactive,inactive,inactive,inactive,inactive,inactive,inactive,inactive,–,–,–,–,–,–,–
CC(C)(C)NC(=O)[C@@H]1C[C@@H]2CCCC[C@@H]2CN1C[C@@H](O)[C@H](Cc1ccccc1)NC(=O)[C@H](CC(N)=O)NC(=O)c1ccc2ccccc2n1,49.2 µM (active),inactive,49.2 µM (active),55.2 µM (active),–,–,–,–,39.1 µM (active),–,–,–,–,–,–,–,–
NC(=O)NS(=O)(=O)c1ccc(N)cc1,inactive,inactive,inactive,inactive,inactive,inactive,inactive,inactive,inactive,inactive,–,–,–,–,–,–,–
COC(=O)c1cc(Cl)ccc1OC,inactive,inactive,inactive,inactive,inactive,inactive,inactive,inactive,inactive,inactive,–,–,–,–,–,–,–
CSc1cnc(C)cn1,inactive,inactive,inactive,inactive,inactive,inactive,inactive,inactive,inactive,inactive,–,–,–,–,–,–,–
CNC(=O)c1ccccc1,inactive,inactive,inactive,inactive,inactive,inactive,inactive,inactive,inactive,inactive,–,–,–,–,–,–,–
CN(C)[C@@H]1C(=O)C(C(N)=O)=C(O)[C@@]2(O)C(=O)C3=C(O)c4c(O)ccc(Cl)c4[C@@H](O)[C@H]3C[C@@H]12,inactive,inactive,inactive,inactive,inactive,inactive,–,inactive,inactive,inactive,–,–,–,–,–,–,–
C/C=C(\C)C(=O)OCc1ccccc1,inactive,inactive,inactive,inactive,inactive,inactive,inactive,–,inactive,–,–,–,–,–,–,–,–
O=C(O)c1c(Cl)cccc1Cl,inactive,inactive,inactive,inactive,inactive,inactive,inactive,–,inactive,–,–,–,–,–,–,–,–
Cc1onc(-c2c(Cl)cccc2Cl)c1C(=O)N[C@@H]1C(=O)N2[C@@H]1SC(C)(C)[C@@H]2C(=O)O,inactive,inactive,–,inactive,inactive,inactive,inactive,inactive,inactive,inactive,–,–,–,–,–,–,–
Cc1cccc(S(=O)(=O)O)c1C,inactive,inactive,–,inactive,inactive,inactive,inactive,inactive,inactive,inactive,–,–,–,–,–,–,–
CC(C)(C)C(=O)OCOC(=O)[C@@H]1N2C(=O)[C@@H](NC(=O)[C@H](N)c3ccccc3)[C@H]2SC1(C)C,inactive,inactive,–,inactive,inactive,inactive,inactive,inactive,inactive,inactive,–,–,–,–,–,–,–
Oc1ccc2c(c1)-c1ccccc1C2,inactive,inactive,–,inactive,inactive,inactive,inactive,inactive,inactive,inactive,–,–,–,–,–,–,–
CSc1ccc(C(=O)c2[nH]c(=O)[nH]c2C)cc1,inactive,inactive,–,inactive,inactive,inactive,inactive,–,inactive,–,–,–,–,–,–,–,–
O=C(OC[C@H]1O[C@@H](OC(=O)c2cc(O)c(O)c(OC(=O)c3cc(O)c(O)c(O)c3)c2)[C@H](OC(=O)c2cc(O)c(O)c(OC(=O)c3cc(O)c(O)c(O)c3)c2)[C@@H](OC(=O)c2cc(O)c(O)c(OC(=O)c3cc(O)c(O)c(O)c3)c2)[C@@H]1OC(=O)c1cc(O)c(O)c(OC(=O)c2cc(O)c(O)c(O)c2)c1)c1cc(O)c(O)c(OC(=O)c2cc(O)c(O)c(O)c2)c1,18.5 µM (active),–,–,–,–,–,–,–,–,–,2.55% [at 19 µM] (inactive),-7.91% [at 18.9 µM] (inactive),9.14% [at 19 µM] (inactive),3.78% [at 15.8 µM] (inactive),7.05% [at 15.8 µM] (inactive),-3.84% [at 15.8 µM] (inactive),4.26% [at 10.5 µM] (inactive)
CCC(C)(C)C1CCCCC1OC(C)=O (centres undefined),inactive,inactive,–,inactive,inactive,inactive,inactive,inactive,inactive,inactive,–,–,–,–,–,–,–
COc1cc(-c2ccc(N=C=O)c(OC)c2)ccc1N=C=O,inactive,inactive,–,inactive,inactive,inactive,inactive,inactive,inactive,inactive,–,–,–,–,–,–,–
